Measurements published in the supplement of paper PMC3334620.
Whole data set: some 33,000 sequences, median “E-score (-0.5 to 0.5)” near -0.032, cut for the highest 2% near 0.36. This excerpt belongs to a sample that is enriched for the highest values.

target: T1, Sko1 (UniProt Q02100); experiment: PBM E-score (8-mer binding enrichment) (E-score (-0.5 to 0.5)); higher = stronger / more preferred TF binding; settings: protein concentration: 200 nM; construct: GST-full length
T1 sequence: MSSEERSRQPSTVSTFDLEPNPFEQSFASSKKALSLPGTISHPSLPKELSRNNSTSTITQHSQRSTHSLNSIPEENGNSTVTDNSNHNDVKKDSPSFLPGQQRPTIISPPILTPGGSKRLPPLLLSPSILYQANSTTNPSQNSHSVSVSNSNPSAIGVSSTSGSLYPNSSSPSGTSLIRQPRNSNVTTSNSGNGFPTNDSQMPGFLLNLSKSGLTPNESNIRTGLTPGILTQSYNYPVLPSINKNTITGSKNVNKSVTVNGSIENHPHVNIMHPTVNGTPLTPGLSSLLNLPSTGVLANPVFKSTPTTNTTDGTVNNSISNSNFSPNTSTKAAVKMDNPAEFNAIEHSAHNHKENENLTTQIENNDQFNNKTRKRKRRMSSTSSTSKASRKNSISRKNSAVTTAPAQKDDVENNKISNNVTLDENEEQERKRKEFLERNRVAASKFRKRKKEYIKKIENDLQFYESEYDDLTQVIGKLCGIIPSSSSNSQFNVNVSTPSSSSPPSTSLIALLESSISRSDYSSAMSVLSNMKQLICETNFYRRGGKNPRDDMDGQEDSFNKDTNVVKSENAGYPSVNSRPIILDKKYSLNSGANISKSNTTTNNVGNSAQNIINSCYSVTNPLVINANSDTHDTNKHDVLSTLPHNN
Summary of the method: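 E-scores (a modified Wilcoxon-Mann-Whitney statistic) were assigned by the Universal PBM Analysis Suite to every ungapped eight-base word pooled with its reverse complement. The input came from universal all-10-mer Agilent arrays made double-stranded by primer extension and probed with GST-tagged yeast transcription factors at about 100-200 nM. Fluorescent anti-GST detected bound protein, and masliner normalised the scans.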

Row | Sequence | PBM E-score
1 | ACGTTCGA | 0.248
2 | ACCACGTC | 0.363
3 | AAGACGCT | -0.168
4 | GTGATCAA | 0.189
5 | ACCCGTGA | 0.0498
6 | AATCAGGT | 0.113
7 | CAGCTGAC | 0.0244
8 | GAGAGCCA | -0.118
9 | CCGTCTGA | -0.224
10 | GGCACGTA | 0.395
11 | AGTATGCA | -0.0795
12 | TTTGCAAA | 0.0584
13 | ACTAGAGA | -0.0523
14 | AGACATAA | 0.0234
15 | ACCGACGT | 0.376
16 | AGGCAGTA | -0.129
17 | CTTCCTGC | -0.256
18 | CGTAGAGC | 0.116
19 | ATAATACA | 0.208
20 | ATTCACGG | 0.095
21 | ATGCTCGA | 0.00694
22 | AGGTAGAT | -0.0309
23 | CATCATGG | 0.132
24 | CTTGCTTC | 0.0228

Row | Sequence | PBM E-score
25 | CACCACCG | -0.248
26 | GGAGCTAC | -0.112
27 | CCCTGGAC | -0.188
28 | GAACGTAC | 0.254
29 | CAAGTCTA | -0.0923
30 | TCGTGACA | 0.129
31 | CTTAAAGA | 0.00637
32 | GTTTTGTA | 0.262
33 | GCAGTAGA | -0.0999
34 | GATCAGCA | -0.0416
35 | ACGTGATA | 0.409
36 | CTTCTACC | -0.3
37 | TATGACCA | 0.178
38 | AAGGCTGT | -0.282
39 | ACTACGAC | 0.181
40 | CCAACGTA | 0.387
41 | GTGCCTCA | -0.118
42 | CGAGCACA | -0.00253
43 | GTAACGTA | 0.421
44 | CTAGAATC | -0.0473
45 | GCGTACGC | 0.269
46 | AACCGCTT | -0.113
47 | CAACGTAG | 0.354
48 | ATGCCCTG | -0.17

Row | Sequence | PBM E-score
49 | AAATGACA | 0.272
50 | GCACAGGC | -0.115
51 | AAGACGAG | -0.189
52 | CACACATA | 0.0532
53 | ATTTCGTA | 0.372
54 | ATTCGAAG | 0.0402
55 | CACCTGTC | -0.232
56 | CCGTGTCG | -0.319
57 | GCGACGAA | 0.0338
58 | AGATGCAC | -0.0198
59 | ACGCGTAT | 0.389
60 | AACGTGCA | 0.191
61 | CCAATGGA | -0.215
62 | ACGTTTCC | 0.294
63 | AGAACGGG | -0.124
64 | ACGTCGCG | 0.356
65 | AAGTATGG | 0.023
66 | AATGATGG | 0.189
67 | ACCTGTGA | 0.115
68 | GAGATCCC | -0.171
69 | CGTAATAG | 0.435
70 | CCTACAAA | -0.0324
71 | ACGATTAC | 0.369
72 | CCGTAAAA | 0.053

Row | Sequence | PBM E-score
73 | AGCTTTGG | -0.172
74 | ACGCAACC | 0.379
75 | ATGATGTG | 0.379
76 | AGGCTTGA | -0.0134
77 | AATGACCG | 0.0453
78 | ACATCATG | 0.393
79 | CCGAGATA | 0.00305
80 | TGATTCAA | 0.144
81 | TTACGCAA | 0.466
82 | CGCGTATC | 0.232
83 | CTACGAAG | -0.0419
84 | TGACGAAA | 0.463
85 | CCGTCACG | 0.152
86 | GGTCAAAA | 0.096
87 | ATACGTGC | 0.406
88 | AAGGATGG | 0.00772
89 | CAGTATGC | -0.0805
90 | AGACAGCC | -0.219
91 | AAATGATA | 0.266
92 | ACCGTGCG | 0.0174
93 | CGTTTAAA | 0.277
94 | GATTACCC | -0.0418
